# Experimental data: PubChem BioAssay (NCATS)
# Where “and” joins values, the source holds several entries; their conditions need not be identical. Identical values can stand only once. Inconclusive results are not listed. Where a call stands in place of a potency, no number is given. Calls of active or inactive are those of the source. Unless noted, the call rests on the fitted dose curve; in most records, active means well fitted curve in the direction sought with a large enough effect; inconclusive means small, poorly fitted or top-dose-only effect, or another doubt; inactive means no such curve, though single readings can be large; an effect the other way counts as inactive or inconclusive.
# Assays:
# [1] = Cytotoxicity counterscreen for inhibitors of SARS-CoV-2 cell entry (AID 1645845; calls by dose curve; further: nearly all actives have a fitted effect of over 50% in size; further: potency means the concentration at half of the fitted maximal effect)
# Procedure, shortened: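 HEK293-ACE2 cells (Expi293F stably expressing human ACE2) seeded overnight, then compound for 1 h plus 48 h at 37C. Viability as ATP content by luminescence; normalized to wells with cells and media-only wells.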
# [2] = molecular target: Cytochrome P450 3A4 (Homo sapiens) (UniProt P08684); experiment: qHTS Assay for Inhibitors and Substrates of Cytochrome P450 3A4 (AID 884); further: nearly all actives have a fitted effect of over 50% in size; further: potency means the concentration at half of the fitted maximal effect
# Cytochrome P450 3A4 (Homo sapiens), sequence (P08684 whole entry, looked up): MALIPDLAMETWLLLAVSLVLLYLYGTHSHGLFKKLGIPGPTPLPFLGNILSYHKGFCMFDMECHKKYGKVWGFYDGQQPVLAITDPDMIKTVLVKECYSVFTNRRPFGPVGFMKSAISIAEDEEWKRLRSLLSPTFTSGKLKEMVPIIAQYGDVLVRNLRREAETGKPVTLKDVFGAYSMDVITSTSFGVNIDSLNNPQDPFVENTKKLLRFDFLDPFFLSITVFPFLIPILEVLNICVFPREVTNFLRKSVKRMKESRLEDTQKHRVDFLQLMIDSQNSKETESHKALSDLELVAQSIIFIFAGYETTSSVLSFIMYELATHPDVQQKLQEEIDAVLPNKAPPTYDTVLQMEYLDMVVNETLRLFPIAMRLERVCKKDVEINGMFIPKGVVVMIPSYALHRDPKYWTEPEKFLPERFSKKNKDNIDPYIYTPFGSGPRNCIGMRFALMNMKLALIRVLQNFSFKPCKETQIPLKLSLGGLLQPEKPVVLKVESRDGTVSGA
# Procedure, shortened: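 20 nM human CYP3A4 with 25 uM Luciferin-PPXE (at KM) in 200 mM KPO4, preincubated 10 min with compound; NADPH regeneration started a 60 min RT reaction. Luciferin detected by luminescence, normalized to 57 uM ketoconazole as full inhibition.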
# [3] = Confirmation and Secondary Assay for Modulators of Hemoglobin Beta Chain Splicing at IVS2 654 locus (AID 910);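 further: HeLa cells stably carrying EGFP split by mutant beta-globin IVS2-654 intron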
# Procedure, shortened: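 HeLa cells stably expressing EGFP interrupted by β-globin IVS2-654 intron, seeded overnight in Opti-MEM/2% FCS, then treated 2 days at 37 °C. Restored splicing read as total peak GFP intensity per well by laser scanning cytometry (488 nm excitation, 500–520 nm emission); 500 nM antisense PNA as control.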
# [4] = AP1 Signaling Pathway (AID 357; active means well fitted curve in either direction with a large enough effect, not every such curve was filed as active;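 further: ME-180 reporter cells stimulated with EGF at its EC50 level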)
# Procedure, shortened: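 In this screen, ME-180 cells in Opti-MEM with 0.5% dialyzed FBS received EC50 EGF and compound titrations for 5 h. AP-1 reporter beta-lactamase was detected via CCF4 ratio, giving AC50 for positive and negative modulators.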
# [5] = Stat Signaling Pathway (AID 446; active means well fitted curve in either direction with a large enough effect, not every such curve was filed as active;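 further: ME-180 cervical cancer cells given 40 pM IL-6 alongside compound; SIE-controlled beta-lactamase reporter measured as 460/530 nm FRET emission ratio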)
# Procedure, shortened: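 IL-6/STAT signaling read in ME-180 cells via an SIE beta-lactamase reporter. Stimulus was 40 pM IL-6 (its AC50) for 5 hrs, so both activation and inhibition register.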
# [6] = molecular target: Muscarinic acetylcholine receptor M1 (Rattus norvegicus) (UniProt P08482); experiment: qHTS Assay for Antagonists of Acetylcholine Muscarinic M1 Receptor: Kinetic Measurement of Intracellular Calcium Response (AID 943);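 further: Fluo-4 calcium signal as peak divided by basal fluorescence over 4 min; series mostly up to about 35 µM; nearly all actives have a fitted effect of over 75% in size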
# Muscarinic acetylcholine receptor M1 (Rattus norvegicus), sequence (P08482 whole entry, looked up): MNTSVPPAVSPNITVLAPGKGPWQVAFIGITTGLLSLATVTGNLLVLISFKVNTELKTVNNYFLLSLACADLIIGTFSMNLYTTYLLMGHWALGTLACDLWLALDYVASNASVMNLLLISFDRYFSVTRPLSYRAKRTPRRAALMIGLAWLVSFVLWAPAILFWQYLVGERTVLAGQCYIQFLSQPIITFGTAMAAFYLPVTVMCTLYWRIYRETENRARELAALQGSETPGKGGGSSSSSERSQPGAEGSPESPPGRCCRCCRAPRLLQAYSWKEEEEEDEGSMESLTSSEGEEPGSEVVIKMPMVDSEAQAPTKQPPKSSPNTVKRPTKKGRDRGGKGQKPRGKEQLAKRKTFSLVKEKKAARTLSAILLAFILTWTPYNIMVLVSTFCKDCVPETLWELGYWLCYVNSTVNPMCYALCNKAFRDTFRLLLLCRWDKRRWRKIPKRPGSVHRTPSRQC
# Procedure, shortened: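 Intracellular calcium flux, recorded with Fluo-4 in a kinetic plate reader, served as signal; the response to carbachol at EC80 (100 nM final) was taken as maximal over minimal fluorescence after a 10 min compound pre-incubation in rat M1-CHO cells.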
# [7] = molecular target: Muscarinic acetylcholine receptor M1 (Rattus norvegicus) (UniProt P08482); experiment: qHTS Assay for Antagonists of Acetylcholine Muscarinic M1 Receptor: Measurement of IP-One Response (AID 944); further: nearly all actives have a fitted effect of over 75% in size
# Procedure, shortened: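 Steps: plate transfected CHO-M1 cells overnight; add test compound, 10 min; add carbachol (200 nM, EC80) in stimulation buffer with LiCl; incubate 30 min; add labelled IP1 tracer and anti-IP1 antibody in lysis buffer; read HTRF after 10 min.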
# [8] = tested on: Zika virus NS2B-NS3 protease (unlinked complex); experiment: Confirmatory screen GU AMC qHTS for Zika virus inhibitors (AID 1347153); further: nearly all actives have a fitted effect of over 70% in size; further: potency means the concentration at half of the fitted maximal effect
# Procedure, shortened: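 Unlinked enzyme 25 nM, Tris pH 8.0/0.01% Tween 20; cpd 15 min RT, dark; + AMC substrate 10 µM (Km 18.3 µM); 340/450 nm read at t0 and 15 min; % inhibition → 4-param fit.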
# [9] = Confirmatory screen NINDS Rhodamine qHTS for Zika virus inhibitors (AID 1347161); further: nearly all actives have a fitted effect of over 60% in size; further: potency means the concentration at half of the fitted maximal effect
# Procedure, shortened: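 Single-chain NS2B-NS3 protease, 25 nM, pH 8.0; compounds preincubated 15 min. Activity: Rhodamine110 release from 1.5 microM substrate over 15 min, room temperature, data fitted to 4-parameter Hill.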
# [10] = molecular target: Endonuclease 4 (Escherichia coli (strain K12)) (UniProt P0A6C1); experiment: Counterscreen for APE1 Inhibitors: qHTS Validation Assay for Inhibitors of Endonuclease IV (AID 1708)
# Procedure, shortened: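 Cleavage of a quenched abasic-site DNA duplex (50 nM, 5'-TAMRA, 3'-BHQ-2) by 2 nM enzyme is followed as fluorescence increase. Compounds are preincubated with enzyme 15 min at room temperature before substrate addition.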
# [11] = qHTS for differential inhibitors of proliferation of Plasmodium falciparum line 7G8 (AID 1815);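 further: parasite growth measured after three days of incubation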; further: potency means the concentration at half of the fitted maximal effect
# [12] = qHTS for differential inhibitors of proliferation of Plasmodium falciparum line GB4 (AID 1816); conditions: Potency: Plasmodium falciparum GB4 proliferation inhibition;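 further: parasite growth measured after 72 h incubation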; further: potency means the concentration at half of the fitted maximal effect
# [13] = qHTS for differential inhibitors of proliferation of Plasmodium falciparum line D10 (AID 1877);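 further: parasites grown with compound for 72 h before DNA staining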
# [14] = qHTS for differential inhibitors of proliferation of Plasmodium falciparum line W2 (AID 1883); conditions: Potency: Plasmodium falciparum W2 proliferation inhibition;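 further: parasites grown with compound for 72 h before lysis and staining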; further: potency means the concentration at half of the fitted maximal effect
# [15] = qHTS for differential inhibitors of proliferation of Plasmodium falciparum line HB3 (AID 1886); conditions: Potency: Plasmodium falciparum HB3 proliferation inhibition;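 further: parasites grown with compound for 72 h before SYBR Green readout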
# [16] = Validation screen for inhibitors of Lassa infection (AID 463096; calls by dose curve)
# [17] = Quantitative high throughput screen for delayed death inhibitors of the malarial parasite plastid, 48 hour incubation (AID 488752); further: nearly all actives have a fitted effect of over 65% in size
# Procedure, shortened: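 One parasite generation (48 h, 37 C, 5% CO2) of luciferase-reporter P. falciparum in erythrocytes is run with test compound; decreased luminescence indicates inhibited growth.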
# [18] = qHTS for differential inhibitors of proliferation of Plasmodium falciparum line 3D7 (AID 1876);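 further: parasite growth measured after three days of culture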
# [19] = qHTS for differential inhibitors of proliferation of Plasmodium falciparum line Dd2 (AID 1882); conditions: Potency: Plasmodium falciparum Dd2 proliferation inhibition;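 further: series mostly up to about 29 µM; compound exposure of 72 h on infected erythrocytes; nearly all actives have a fitted effect of over 65% in size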
# Procedure, shortened: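 SYBR Green I DNA fluorescence read-out, ex 485/em 535 nm. Signals were normalized to 0.29 uM artemisinin and DMSO wells, then corrected using vehicle-only plates flanking each stack. Parasite growth ran 72 h in erythrocytes before lysis.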
# [20] = qHTS Assay for Modulators of Human Peripheral Myelin Protein 22 (PMP22) Expression/Activity (AID 1967; active means well fitted curve in the direction sought with a large enough effect in the signal ratio; the % refers to the signal ratio)
# Procedure, shortened: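 MSC80 mouse Schwann cells stably carrying Pmp22 promoter–green click beetle luciferase plus EF-alpha–red luciferase control were dosed for 24h at 37 °C. Dual-colour luminescence was filter-overlap corrected; %Activity came from green/red ratio versus untreated cells.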
compound,measurement,setting,value
CCCCCCCCc1ccc(CCC(N)(CO)CO)cc1,Potency,[1],7.08 µM (active) and 25.1 µM (active)
COc1ccc(Cn2ccc3ccc(C(=O)NO)cc32)cc1,Potency,[1],inactive
C=CC(=O)N1CCC[C@@H](n2nc(-c3ccc(Oc4ccccc4)cc3)c3c(N)ncnc32)C1,Potency,[1],inactive
CCC[C@H](N[C@@H](C)C(=O)N1[C@@H]2CCCC[C@H]2C[C@H]1C(=O)O)C(=O)OCC,Potency,[1],inactive
C[C@@]1(c2cc(-c3cncnc3)c(F)cc2F)CCSC(N)=N1,Potency,[1],inactive
CC1(C)CNc2cc(NC(=O)c3cccnc3NCc3ccncc3)ccc21,Potency,[1],inactive
CC(=O)OC[C@@H]1O[C@@H](n2ccc(=O)[nH]c2=O)[C@H](OC(C)=O)[C@H]1OC(C)=O,Potency,[1],inactive
COC1C(O)C(C)O[C@@H](OC2CC[C@@]3(C)C4CC[C@]5(C)C(C6=CC(=O)OC6)CC[C@@]5(O)C4CC[C@@H]3C2)C1O (stereo partly drawn),Potency,[2],inactive
same,Potency,[3],inactive
CN(C(=O)Cc1ccc(Cl)c(Cl)c1)[C@@H](CN1CCCC1)c1cccc(OCC(=O)O)c1,outcome,[4],inactive
same,outcome,[5],inactive
same,Potency,[6],inactive
same,Potency,[7],inactive
same,Potency,[8],inactive
same,Potency,[9],inactive
CNc1ccc2oc(C[C@@H]3OC4(CC[C@@H]3C)O[C@H]([C@@H](C)C(=O)c3ccc[nH]3)[C@H](C)C[C@H]4C)nc2c1C(=O)O (stereo partly drawn),Potency,[8],24.1 µM (active)
same,Potency,[9],9.87 µM (active)
COc1cc2c(cc1OCC1CCCC1)N([S+](=O)([O-])c1ccc(Oc3ccccc3)cc1)CC21CCN(CC(=O)O)CC1,Potency,[8],inactive
Oc1c(Cl)c(Cl)c(Cl)c(Cl)c1Cl,Potency,[3],inactive
same,Potency,[9],4.47 µM (active)
O=c1c(O)c(-c2ccc(O)c(O)c2)oc2c(O)c(O)cc(O)c12,Potency,[2],inactive
same,Potency,[3],inactive
same,Potency,[9],11.2 µM (active)
C=CCN1CCC2(C)c3cc(O)ccc3CC1C2C (stereo not drawn),outcome,[10],inactive
same,Potency,[11],7.08 µM (active)
same,Potency,[12],12.6 µM (active)
same,Potency,[13],inactive
same,Potency,[14],5.62 µM (active)
same,Potency,[15],inactive
same,Potency,[16],inactive
same,Potency,[17],inactive
Cc1ccc2c(=O)c3cccc(CC(=O)O)c3oc2c1C,Potency,[1],inactive
Clc1cncc(N2CCNCC2)n1,Potency,[8],inactive
same,Potency,[9],inactive
COC(=O)c1cc2c(cn1)[nH]c1ccccc12,outcome,[4],inactive
same,outcome,[5],inactive
same,Potency,[2],inactive
same,Potency,[6],inactive
same,Potency,[7],inactive
same,outcome,[10],inactive
same,Potency,[11],11.2 µM (active)
same,Potency,[18],inactive
same,Potency,[19],inactive
same,Potency,[14],12.6 µM (active)
same,Potency,[16],inactive
same,Potency,[8],24.1 µM (active)
Ic1cncc(OC[C@@H]2CCN2)c1,Potency,[8],inactive
same,Potency,[9],34.9 µM (active)
CC(C)=CCCC1(C)C=Cc2c(O)c3c(c(CC=C(C)C)c2O1)OC12C(=CC4CC1C(C)(C)OC2(C/C=C(/C)C(=O)O)C4O)C3=O (stereo not drawn),Potency,[2],20 µM (active)
same,Potency,[3],inactive
same,Potency,[8],17.1 µM (active)
same,Potency,[9],2.78 µM (active)
COc1ccc2[nH]cc(CCN(C)C)c2c1,outcome,[4],inactive
same,outcome,[5],inactive
same,Potency,[6],inactive
same,Potency,[7],inactive
same,outcome,[10],inactive
same,Potency,[11],inactive
same,Potency,[18],inactive
same,Potency,[13],inactive
same,Potency,[19],inactive
same,Potency,[15],inactive
same,outcome,[20],inactive
same,Potency,[16],inactive
same,Potency,[17],inactive
N[C@H](CCCCCP(=O)(O)O)C(=O)O,outcome,[4],inactive
same,outcome,[5],inactive
same,Potency,[6],inactive
same,Potency,[7],inactive
same,Potency,[11],inactive
same,Potency,[12],inactive
same,Potency,[18],inactive
same,Potency,[13],inactive
same,Potency,[19],inactive
same,Potency,[14],inactive
same,Potency,[15],inactive
same,Potency,[16],inactive
same,Potency,[17],inactive
